Hits are enriched below; roughly 7.3% of the tested compounds scored in any of these assays.
FMDV antiviral = foot and mouth disease virus antiviral activity; FMDV antiviral cell-based qHTS; Potency, µM (highest dose often 57.9 µM), actives largely listed as inhibitors; 1.2% of 410,000 active; AID 1159524; calls by dose curve; tested in HEK293T cells; further: read-out not given here; nearly all actives have a fitted effect of over 45% in size
HCV inhibitor = HCV inhibition | Huh7.5.1 HCVcc-Cre infection, luciferase reporter, 44 h | Potency, µM (doses to about 41.8 µM), hits mostly inhibitors | 3.4% of 340,000 active | AID 651820
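After 44 h co-culture of compound, cells and HCVcc-Cre (~0.5 moi), substrate is added for 15 min at room temperature and luciferase measured over 15 sec. Cells were seeded at 1,000/well and pre-cultured 4 h.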
AmpC detergent = AmpC beta-lactamase inhibition with detergent present. AmpC hydrolysis of nitrocefin, absorbance 480 nm, 0.01% Triton. Potency, µM (series often up to 114 µM), most hits filed as inhibitors. 0.041% of 370,000 active; further: nearly all actives have a fitted effect of over 25% in size
Target sequence (P00811 whole entry, looked up): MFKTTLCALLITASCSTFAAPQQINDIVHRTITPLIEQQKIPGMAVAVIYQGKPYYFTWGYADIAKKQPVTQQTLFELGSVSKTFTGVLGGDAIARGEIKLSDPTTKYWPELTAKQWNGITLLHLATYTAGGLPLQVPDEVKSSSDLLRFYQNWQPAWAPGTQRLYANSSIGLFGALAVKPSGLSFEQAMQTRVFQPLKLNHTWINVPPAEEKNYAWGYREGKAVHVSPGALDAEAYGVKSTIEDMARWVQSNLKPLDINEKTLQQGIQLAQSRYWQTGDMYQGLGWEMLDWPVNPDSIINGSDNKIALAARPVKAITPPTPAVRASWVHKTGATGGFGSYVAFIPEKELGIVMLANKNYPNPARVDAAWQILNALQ
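20 mM phosphate pH 7.0 + 0.01% (detergent screen) or 0.0001% Triton X-100; 5.3 nM AmpC reagent; cpd preinc 15 min RT; nitrocefin (800 uM stock) to start; A480 q20 s × 4 min; Activity was normalised to no-enzyme and no-compound control wells.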
AmpC no deterg = blocks E. coli AmpC beta-lactamase in detergent-free assay; 0.52% of 330,000 active; Potency, µM (highest dose often 57.1 µM), usual class: inhibitors; P00811; AmpC nitrocefin hydrolysis, absorbance 480 nm, 0.0001% Triton; AID 485341; further: nearly all actives have a fitted effect of over 20% in size
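20 mM phosphate pH 7.0 + 0.01% (detergent screen) or 0.0001% Triton X-100; 5.3 nM AmpC reagent; cpd preinc 15 min RT; nitrocefin (800 uM stock) to start; A480 q20 s × 4 min; Activity was normalised to no-enzyme and no-compound control wells.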
HCMV inh = human cytomegalovirus inhibition. HFF cells, HCMV-luciferase reporter, 72 h; hits give low values. activity change, negative = inhibition, % at 57.5 µM. 4.5% of 410,000 active. AID 1259415; in the data active means activity change below about -60%; inconclusive means no clear call, values can overlap the other calls; inactive means above about -39%
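Luciferase read-out from HCMV-luciferase-infected HFFs (MOI 1 PFU/cell) 72 h post infection at 37C; compounds added after 16 h cell attachment; activity normalized between buffer-only basal and Salinomycin (10uM) inhibitor controls.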
Of the large screens only hits and unclear results are named; the others gave an inactive call; ! = a repeat was not active. Unless noted, the call rests on the fitted dose curve; in most records, active means well fitted curve in the direction sought with a large enough effect; inconclusive means small, poorly fitted or top-dose-only effect, or another doubt; inactive means no such curve, though single readings can be large; an effect the other way counts as inactive or inconclusive.

COc1ccc(/C=N/NC(=O)c2nc(Cl)c(Cl)c(N)c2Cl)cc1COc1ccc(F)cc1F	HCV inhibitor 11µM
CCOC(=O)Cc1csc(NC(=S)NC(=O)c2ccccc2)n1	HCMV inh -65
COc1cc(C(=O)OCC(=O)N2CCN(C(C)=O)CC2)ccc1OCC(C)C	AmpC detergent inconclusive
COC1=C(c2ccccc2)C(=O)c2ccccc2C1=O	FMDV antiviral inconclusive, HCV inhibitor inconclusive
CCOC(=O)c1cn(-c2ccccc2)nc1-c1cccnc1	HCV inhibitor 10µM
CCCc1nn2c(=O)cc(COc3ccc(/C=C(\C#N)C(=O)Nc4ccccc4)cc3)nc2s1	none (no result: HCV inhibitor, AmpC no deterg)
Cc1ccc(CNc2nc3c(S(=O)(=O)c4ccccc4)nnn3c3ccsc23)cc1	none (no result: HCV inhibitor, AmpC no deterg)
Cc1ccccc1C(=O)Nc1cccc(-c2cn3ccccc3n2)c1	FMDV antiviral inconclusive, HCV inhibitor 14.1µM
CN(C(=O)c1cccc(NC(=O)Cc2ccc(NC(=O)C3CCN(C(=O)C4CC4)CC3)cc2)c1)C1CCCCC1	none (no result: AmpC detergent, AmpC no deterg)
COc1cccc(C2CNC3(CCCC(C)C3)c3[nH]c4ccccc4c32)c1OC (centres undefined)	HCMV inh -65
O=C(OCn1nnc2ccccc2c1=O)c1cn(-c2ccccc2)nc1-c1cccnc1	FMDV antiviral inconclusive, HCV inhibitor 10µM
CCCn1c(=O)c(C(=O)NCc2ccc(OC)c(OC)c2)c(O)c2ccccc21	FMDV antiviral inconclusive, HCV inhibitor 14µM
CCOc1ccc(NC(=O)CN(C)C(=O)c2cccnc2SC)cc1OCC	none
Cn1ncc(SCc2ccccc2)c(Cl)c1=O	FMDV antiviral inconclusive, HCMV inh -80
CC(C)(C)C1CCC(C(=O)Nc2ccccc2N2CCOCC2)CC1 (centres undefined)	none
COCc1cc(C)nc(SCC[N+](C)(C)CC(=O)c2ccc(Br)cc2)c1C#N	HCV inhibitor 32µM
COc1cc(Nc2nccc3[nH]c(-c4cccc(C(F)(F)F)c4)nc23)cc(OC)c1OC	none (no result: FMDV antiviral, HCV inhibitor, AmpC detergent, AmpC no deterg)
O=C(/C=C/c1cccs1)NCc1ccc2c(c1)OCO2	none
CCNC(=S)Nc1ccc(OCC)cc1	AmpC detergent inconclusive, HCMV inh inconclusive
COc1nnc(-c2ccc(N3CCCCC3)c(NC(=O)COc3ccccc3)c2)c2ccccc12	none (no result: AmpC detergent, AmpC no deterg)
O=C(CN1C(=O)C2(SCC(=O)N2c2ccc(F)c(F)c2)c2ccccc21)Nc1ccccc1F (centres undefined)	none (no result: HCV inhibitor, AmpC no deterg)
S=C(NC1CCCCC1)N1CCOCCOCCN(C(=S)NC2CCCCC2)CCOCCOCC1	HCMV inh -78
Clc1cccc(Nc2ncnc3c2cnn3-c2ccccc2)c1	HCV inhibitor 11µM
O=C(CSc1nnc(-c2cccnc2)o1)Nc1ccc(F)cc1	HCMV inh -76.1 (no result: HCV inhibitor, AmpC detergent, AmpC no deterg)
Cc1cc(C)c(S(=O)(=O)Nc2cccc(-c3cn4ccccc4n3)c2)c(C)c1	HCMV inh -87.2 (no result: HCV inhibitor, AmpC no deterg)
CCOc1ccc(CCN2C(=S)N([C@@H](CC(C)C)CN3CCCC3CN3C(=S)NC[C@@H]3Cc3ccc(O)cc3)C[C@@H]2Cc2ccccc2)cc1 (some centres undefined)	HCV inhibitor 10µM (no result: AmpC detergent, AmpC no deterg)
Cc1ccc(C)c(NC(=O)CSc2nc(N)c(NC(=O)c3cccs3)c(=O)[nH]2)c1	AmpC no deterg 14µM
CCC(C)n1c(SCc2ccc(F)cc2Cl)nc2ccsc2c1=O (centres undefined)	FMDV antiviral inconclusive (no result: HCV inhibitor, AmpC no deterg)
CCc1ccc2c(c1)/C(=C/C(=O)c1cccs1)C(=O)N2	FMDV antiviral 20µM, HCV inhibitor 22µM, HCMV inh -99
O=C(c1ccccc1C(=O)N1CCN(c2ccc(F)cc2)CC1)N1CCN(c2ccc(F)cc2)CC1	FMDV antiviral 22.4µM
CC(=O)c1cccc(NC(=O)CN2C(=O)CC(c3ccc(C)cc3C)=Nc3ccccc32)c1	none (no result: HCV inhibitor, AmpC no deterg)
CC(Sc1nc(NC(C)(C)C)nc(N(C)C)n1)C(=O)Nc1ccccc1 (centres undefined)	FMDV antiviral inconclusive, HCMV inh -61
O=C(Nc1ccc2oc(-c3cccnc3)nc2c1)c1ccc(-c2cccc(OC(F)(F)F)c2)o1	FMDV antiviral inconclusive, HCMV inh -82 (no result: HCV inhibitor, AmpC no deterg)
CCCn1c(=O)c(C(=O)NCCc2ccc(OC)cc2)c(O)c2ccccc21	HCV inhibitor 13µM
Cc1cc(C)nc(NS(=O)(=O)c2ccc(NC(=S)NC(=O)CC(C)C)cc2)n1	none
O=C(Nc1ccccc1C(=O)Nc1ccc2c(c1)OCO2)c1ccco1	HCV inhibitor 13µM
COc1ccc(NC(=O)Cn2c(=O)n(CCc3ccccc3)c(=O)c3ccccc32)cc1	none (no result: HCV inhibitor, AmpC no deterg)
COC(=O)c1cc2oc(C)cc2n1CC(=O)Nc1ccc(OC)c(OC)c1	none (no result: HCV inhibitor, AmpC no deterg)
O=C1OC(COCC#Cc2ccccc2)CN1c1ccccc1 (centres undefined)	none (no result: HCV inhibitor, AmpC detergent, AmpC no deterg)
CCOc1cc(/C=N/NC(N)=O)cc(Br)c1OCc1ccccc1	FMDV antiviral inconclusive, HCV inhibitor inconclusive
COc1ccc(CNN2CCCCC2C(=O)Nc2ccc(OC)c(OCC(C)C)c2)cc1OC (centres undefined)	none
COc1ccc(S(=O)(=O)N2CCOCC2)cc1NC(=O)c1ccncc1	none
Cc1c(CCC(=O)O)c(=O)oc2cc3occ(-c4ccc(Br)cc4)c3cc12	HCMV inh -62
Cc1cc(C)cc(Nc2nc(-c3ccc(S(=O)(=O)N4CCCC4)cc3)cs2)c1	FMDV antiviral inconclusive, HCV inhibitor 10µM, AmpC detergent inconclusive, HCMV inh -77
CC1CCc2cc(F)ccc2N1C(=O)CSc1nnc2c(n1)[nH]c1ccccc12 (centres undefined)	FMDV antiviral inconclusive, HCV inhibitor inconclusive, HCMV inh -76
CCOc1ccc2nc(N3CCC(C(=O)NCCCN4CCOCC4)CC3)sc2c1	HCV inhibitor inconclusive
Nc1ncnc(N)c1N=Nc1ccccc1	HCMV inh -64
CCOc1ccccc1NC(=O)CSc1nc2ccccc2nc1Cc1ccc(C)cc1	none (no result: HCV inhibitor, AmpC no deterg)
COc1ccc(CCNC(=O)CSc2nnc(CNC(=O)c3c(F)cccc3Cl)o2)cc1OC	none
Cc1cccc(NC(=S)N/N=C/c2ccc([N+](=O)[O-])s2)c1	HCV inhibitor 8.9µM, HCMV inh -93
COc1cc(CNC(=O)c2cnn(-c3ncc4c(n3)-c3ccccc3CC4)c2C)cc(OC)c1OC	none (no result: HCV inhibitor, AmpC detergent, AmpC no deterg, HCMV inh)
COc1ccc(-c2cc(C(=O)NNC(=O)c3csc(N4CCOCC4)n3)c3ccccc3n2)cc1OC	HCV inhibitor 10µM
O=C(C1CC1)N1CCC(c2nc(-c3ccc(S(=O)(=O)N4CCCC4)cc3)no2)CC1	FMDV antiviral inconclusive, HCV inhibitor inconclusive
C[C@@H](NC(=O)c1coc(=O)c(Br)c1)c1ccccc1	FMDV antiviral 40µM, HCV inhibitor inconclusive
Cc1ccccc1CS(=O)(=O)Cc1ccc(C(=O)NCCc2ccc(Cl)cc2)o1	FMDV antiviral 28µM (no result: HCV inhibitor, AmpC no deterg)
CC(/C=C/c1ccccc1)=N\Nc1ccccc1[N+](=O)[O-]	HCMV inh -73
